Results taken from PubChem BioAssay.
Calls of active or inactive are those of the source. Unless noted, how the calls were made is not given here.

Columns and labels:
[1] = HepG2 liver cancer cell viability effects, profiling panel, resazurin fluorescence, 24 h, PK04 Diversity Set (AID 1172); conditions: higher = more signal; further: test concentration not given here
[2] = basal S. cerevisiae growth modulation, no modifier, primary screen, OD600, strain BY4716, 24 h, basal condition (AID 1173); conditions: OD600, 24 h, higher = more signal, called active from +8 up or from −8 down
[3] = MM1S myeloma cell viability, profiling panel, resazurin fluorescence, basal, 24 h, PK04 Diversity Set (AID 1174); conditions: higher = more signal, called active from +8 up or from −8 down;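 further: MM1S multiple myeloma cell line; test concentration not given here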
[4] = target: Dihydroorotate dehydrogenase (quinone), mitochondrial (Plasmodium falciparum (isolate 3D7)) (UniProt Q08210); test: PfDHODH enzyme inhibitors, primary screen, biochemical, C-terminal His tag, absorbance 600 nm (AID 1175); conditions: DCIP absorbance 600 nm, higher = more signal, called active from +8 up or from −8 down;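 further: recombinant parasite enzyme with a five histidine tag at its C terminus; test concentration not given here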
Sequence of Dihydroorotate dehydrogenase (quinone), mitochondrial (Plasmodium falciparum (isolate 3D7)) (Q08210 whole entry, looked up): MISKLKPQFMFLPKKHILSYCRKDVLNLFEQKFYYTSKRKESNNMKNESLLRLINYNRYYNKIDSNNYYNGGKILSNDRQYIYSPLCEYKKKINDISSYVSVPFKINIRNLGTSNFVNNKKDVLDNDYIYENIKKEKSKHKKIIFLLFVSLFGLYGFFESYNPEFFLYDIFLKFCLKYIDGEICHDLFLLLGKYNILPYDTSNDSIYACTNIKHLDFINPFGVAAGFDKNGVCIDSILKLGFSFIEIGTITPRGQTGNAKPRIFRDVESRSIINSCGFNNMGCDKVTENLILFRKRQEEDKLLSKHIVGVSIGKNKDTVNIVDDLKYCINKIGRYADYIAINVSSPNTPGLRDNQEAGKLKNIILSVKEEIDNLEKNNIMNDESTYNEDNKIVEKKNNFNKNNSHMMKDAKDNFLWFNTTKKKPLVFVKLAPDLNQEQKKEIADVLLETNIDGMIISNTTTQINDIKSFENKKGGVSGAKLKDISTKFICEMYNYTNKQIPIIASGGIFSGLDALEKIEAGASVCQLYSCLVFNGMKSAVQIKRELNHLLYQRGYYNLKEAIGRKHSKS

[5] = P. aeruginosa biofilm formation inhibitors, primary screen, strain PAO1, LB-PBS medium, absorbance 600 nm (AID 1176); further: test concentration not given here; conditions: P. aeruginosa PAO1 growth/biofilm, A600, 12 h; higher = more signal
[6] = S. cerevisiae RM11-1a growth modifiers, primary screen, strain RM11-1a, OD600, basal, 24 h (AID 1177); conditions: OD600, 24 h, higher = more signal, called active from +8 up or from −8 down;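 further: cultures grown under basal conditions with no added stressor; test concentration not given here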
[7] = E. coli acrAB mutant growth effects, primary screen, E. coli filamentation inducers, strain DRC39, OD650, 24 h (AID 1178); conditions: higher = more signal, called active from +8 up or from −8 down;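 further: growth measured as culture turbidity by optical density at 650 nm; test concentration not given here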
[8] = E. coli acrAB mutant growth effects, primary screen, E. coli filamentation inducers, strain DRC39, OD650, 48 h (AID 1179);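 further: screen aims at cell division blockers that make cells filament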; conditions: E. coli DRC39 delta-acrAB growth, higher = more signal, called active from +8 up or from −8 down
[9] = RPMI8226 myeloma cell viability, profiling panel, resazurin fluorescence, basal, 24 h, PK04 Diversity Set (AID 1180); conditions: higher = more signal;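 further: RPMI8826 multiple myeloma cell line at 5000 cells per well; test concentration not given here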
[10] = target: E3 ubiquitin-protein ligase XIAP (Homo sapiens) (UniProt P98170); test: XIAP binders, primary screen, biophysical, small-molecule microarray, fluorescence 635 nm (AID 1181); conditions: small-molecule microarray binding, higher = more signal;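 further: score merges 667 nm emission and signal to noise over triplicate slides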
Sequence of E3 ubiquitin-protein ligase XIAP (Homo sapiens) (P98170 whole entry, looked up): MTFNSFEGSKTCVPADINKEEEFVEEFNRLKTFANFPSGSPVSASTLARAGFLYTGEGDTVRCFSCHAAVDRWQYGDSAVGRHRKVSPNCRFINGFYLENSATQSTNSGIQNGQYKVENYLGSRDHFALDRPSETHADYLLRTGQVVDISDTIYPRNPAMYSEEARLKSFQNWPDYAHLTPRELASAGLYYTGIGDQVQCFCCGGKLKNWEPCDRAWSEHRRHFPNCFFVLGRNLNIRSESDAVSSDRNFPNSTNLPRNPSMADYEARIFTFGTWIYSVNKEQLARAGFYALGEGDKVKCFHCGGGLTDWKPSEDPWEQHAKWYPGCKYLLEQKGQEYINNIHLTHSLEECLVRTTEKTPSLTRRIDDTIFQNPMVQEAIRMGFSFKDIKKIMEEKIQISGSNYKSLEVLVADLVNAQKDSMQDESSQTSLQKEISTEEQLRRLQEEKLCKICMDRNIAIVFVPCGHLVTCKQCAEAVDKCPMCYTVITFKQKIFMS

SMILES	z-score [1]	z-score [2]	z-score [3]	composite z-score [4]	z-score [5]	z-score [6]	z-score [7]	z-score [8]	z-score [9]	composite z-score [10]
CC(C)[C@H](NC(=O)OC(C)(C)C)[C@@H](O)CC(=O)C(C)(C)C	0.365	0.289 (inactive)	-0.809 (inactive)	0.525 (inactive)	0.593 (inactive)	0.942 (inactive)	0.599 (inactive)	0.311 (inactive)	-0.816	-0.111
CC(C)=NOC(C)CN1CCCCc2nc(C)c(C)cc21 (stereo not given)	-0.724	0.0416 (inactive)	-0.408 (inactive)	-0.241 (inactive)	0.547 (inactive)	0.113 (inactive)	0.668 (inactive)	-0.562 (inactive)	-0.491	0.111
O=C1[C@H]2[C@H]3[C@H](O)[C@H](O)CC(=NOC[C@@H](O)COCc4ccco4)[C@@H]3CC[C@H]2C(=O)N1c1cccc(Oc2ccccc2)c1	0.928	-0.378 (inactive)	0.25 (inactive)	0.295 (inactive)	-0.389 (inactive)	-1 (inactive)	-0.25 (inactive)	-1.28 (inactive)	0.0789	0.1
COc1ccc(O[C@H]2C=C[C@@H](c3ccccc3)O[C@@H]2COC(=O)NCc2cccc3ccccc23)cc1	-0.556	0.476 (inactive)	-0.079 (inactive)	-0.0459 (inactive)	0.79 (inactive)	0.846 (inactive)	-0.424 (inactive)	-0.257 (inactive)	0.283	-0.0448
COC(=O)[C@H](C)NC(=O)CCC1CC(OC(=O)NCc2cccc3ccccc23)CC2(CCCC(COC(=O)NCc3cccc(C(F)(F)F)c3)O2)O1 (stereo not given in full)	-0.599	-0.458 (inactive)	0.47 (inactive)	-1.5 (inactive)	0.593 (inactive)	-0.968 (inactive)	-0.289 (inactive)	-0.456 (inactive)	0.297	0.14
COc1ccc2c(c1)O[C@@H](c1cccc(C(F)(F)F)c1)[C@H](O)C2=O	0.669	-14.3 (active)	-0.104 (inactive)	-0.445 (inactive)	0.699 (inactive)	-1.04 (inactive)	1.23 (inactive)	1.34 (inactive)	0.8	0.0223
CCc1cc2c(nc1CC)CCN(CCC(C)=NOC(C)CN1CCCCc3nc(C)c(C)cc31)C2 (stereo not given)	0.465	-1.61 (inactive)	0.0376 (inactive)	0.0164 (inactive)	0.417 (inactive)	1.18 (inactive)	-0.148 (inactive)	-1.83 (inactive)	0.825	-0.02
O=C1C2=CC[C@H]3C(=O)N(c4ccc(F)cc4F)C(=O)[C@H]3[C@H]2[C@H](O)[C@@H]2O[C@H]12	0.0059	-0.448 (inactive)	-0.874 (inactive)	-0.166 (inactive)	-0.307 (inactive)	-0.592 (inactive)	-0.401 (inactive)	-0.0889 (inactive)	-0.035	0.104
CON=C(C)CCC(=O)OC[C@H]1O[C@H](C#Cc2ccccc2)C=C[C@@H]1Oc1ccc(C)cc1	-0.118	-0.944 (inactive)	-0.642 (inactive)	0.444 (inactive)	0.298 (inactive)	0.888 (inactive)	0.556 (inactive)	-1.88 (inactive)	-0.549	0.289
CC(=O)OC[C@H]1O[C@@H](ON=C(C)CCC(=O)OC[C@H]2O[C@H](C#Cc3ccccc3)C=C[C@@H]2Oc2ccc(C)cc2)[C@H](OC(C)=O)[C@@H](OC(C)=O)[C@@H]1OC(C)=O	0.0214	-0.053 (inactive)	0.364 (inactive)	-0.47 (inactive)	-0.102 (inactive)	0.0837 (inactive)	0.297 (inactive)	-0.905 (inactive)	0.135	-0.269
COC(=O)[C@H](C)NC(=O)CCC1CC(OC(=O)NCc2cccc3ccccc23)CC2(CCCC(COC(=O)NCc3ccccc3)O2)O1 (stereo not given in full)	2.27	-0.79 (inactive)	1.18 (inactive)	0.0095 (inactive)	-0.376 (inactive)	0.136 (inactive)	-0.221 (inactive)	0.324 (inactive)	1.42	-0.123
CC(C)=NO[C@H](C)c1cn([C@@H]2COC[C@H]2O)nn1	-1.51	-0.0346 (inactive)	-0.508 (inactive)	0.0741 (inactive)	0.101 (inactive)	-0.683 (inactive)	0.504 (inactive)	0.82 (inactive)	-0.469	-0.152
CO[C@H]1COC(=O)[C@H](CCSC)NC(=O)CC=C[C@@H](C)[C@H](OC)COC(=O)[C@@H](OCc2ccccc2)C=C[C@@H]1C	0.81	-0.41 (inactive)	-0.059 (inactive)	-0.611 (inactive)	-1.38 (inactive)	-0.208 (inactive)	0.345 (inactive)	0.238 (inactive)	0.519	-0.0965
CC(CCC(=O)OC[C@H]1O[C@H](C#Cc2ccccc2)C=C[C@@H]1Oc1ccc(C)cc1)=NOC(C)CN1CCCCc2nc(C)c(C)cc21 (stereo not given in full)	0.172	0.546 (inactive)	-0.0229 (inactive)	-0.669 (inactive)	0.311 (inactive)	0.46 (inactive)	0.125 (inactive)	-0.116 (inactive)	0.304	-0.102
C[C@H]1C=CCC(=O)OC[C@H](C)C(=O)N2CCC[C@H]2C(=O)OC1	0.976	-0.18 (inactive)	-0.0106 (inactive)	-0.441 (inactive)	-0.455 (inactive)	0.73 (inactive)	0.0678 (inactive)	0.205 (inactive)	0.818	-0.102
CC(C)CON=C1C[C@@H](O)[C@@H](O)[C@@H]2[C@@H]3C(=O)N([C@@H](C)c4ccccc4)C(=O)[C@@H]3CC[C@@H]12	-0.161	0.221 (inactive)	-0.827 (inactive)	0.291 (inactive)	1.6 (inactive)	-0.251 (inactive)	-0.286 (inactive)	-0.112 (inactive)	-0.534	0.209
CO[C@H]1COC(=O)[C@H](C)COC(=O)[C@H](C)NC(=O)CC=C[C@H]1C	0.377	-1.32 (inactive)	1.13 (inactive)	0.0315 (inactive)	-0.826 (inactive)	-0.419 (inactive)	0.91 (inactive)	-0.193 (inactive)	1.03	-0.0525
CC(C)(C)N1C(=O)[C@H]2[C@H]3[C@H](O)[C@H](O)CC(=NNC(=O)OCc4ccccc4)[C@@H]3CC[C@H]2C1=O	-0.169	0.216 (inactive)	-0.484 (inactive)	-0.111 (inactive)	-0.413 (inactive)	-0.168 (inactive)	0.223 (inactive)	0.342 (inactive)	-0.376	-0.102
COC(OC)[C@@H](C)[C@H](OC)[C@@H](C)[C@H](OC)c1ccccc1	-0.634	-1.31 (inactive)	-2.8 (inactive)	-2.36 (inactive)	0.912 (inactive)	-1.02 (inactive)	0.366 (inactive)	-0.0254 (inactive)	-0.466	-0.138
COC(=O)CC=C[C@@H](C)[C@@H](C=NOC[C@@H](O)COCc1ccco1)OC	-0.195	-0.656 (inactive)	-0.45 (inactive)	-0.527 (inactive)	-1.23 (inactive)	0.12 (inactive)	0.539 (inactive)	0.803 (inactive)	0.11	0.0345
COC(=O)[C@@H]1CC[C@H](C)[C@@H](c2ccc(Br)cc2)N1C(=O)C(F)(F)F	0.0841	-0.475 (inactive)	0.27 (inactive)	0.724 (inactive)	0.213 (inactive)	1.21 (inactive)	-0.0765 (inactive)	-0.204 (inactive)	0.399	0.0225
CC(CCN1CCCc2nc(C)c(C)cc21)=NOC[C@@H](O)COCc1ccco1	0.365	0.657 (inactive)	0.107 (inactive)	-0.697 (inactive)	1.24 (inactive)	-0.349 (inactive)	0.557 (inactive)	0.948 (inactive)	0.592	2.53
C[C@@H]1CC[C@@H](C(=O)O)N[C@H]1c1cccc(N2CCOCC2)c1	0.764	-1.62 (inactive)	0.7 (inactive)	0.18 (inactive)	0.143 (inactive)	-0.206 (inactive)	1.32 (inactive)	1.13 (inactive)	0.198	0.13
CC1(C)O[C@H]2O[C@H]([C@H](O)CON=C3[C@H]4CCn5c(=O)n(-c6ccccc6)c(=O)n5[C@H]4[C@H](O)[C@@H]4O[C@H]34)[C@H](O)[C@H]2O1	-0.294	-0.139 (inactive)	0.159 (inactive)	-0.327 (inactive)	0.593 (inactive)	-0.894 (inactive)	0.483 (inactive)	-0.516 (inactive)	0.343	-0.0767
C=CCOCC1CN2[C@@H](CC[C@@H](C)[C@@H]2c2ccc(Br)cc2)C(=O)O1 (stereo not given in full)	0.685	-0.139 (inactive)	0.824 (inactive)	-0.959 (inactive)	0.013 (inactive)	1.14 (inactive)	0.622 (inactive)	-0.0542 (inactive)	1.49	-0.184
